Results as given in PubChem BioAssay (EPA / NIEHS).
The source made the active and inactive calls. How the source made its calls: active means hit-call score of the fitted dose curve at least 0.9, where 1 is the maximum; inactive means score below 0.9.

Columns and labels:
[1] = read-out: Macrophage colony-stimulating factor (MCSF), CSF1 (gene 1435); experiment: BSK_hDFCGF_MCSF: BioMAP Diversity Plus: hDFCGF Assay for Macrophage colony-stimulating factor (MCSF) Biomarker Activity (AID 2283060); conditions: primary human foreskin fibroblasts; actives raise or lower the signal
Method in brief: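 M-CSF levels read by ELISA at 24 h post-dosing in human skin fibroblasts. Parallel cultures stained with SRB assessed cytotoxicity at the same time point; response fitted in both directions against the DMSO baseline.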

[2] = BSK_hDFCGF_SRB: Viability Assessment in the BioMAP Diversity Plus: hDFCGF Assay (AID 2283061); conditions: primary human foreskin fibroblasts;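 further: cells exposed to compound for 24 h before the read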
Method in brief: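 Viability was read as total protein: after 10% TCA fixation, wells were stained with 0.1% sulforhodamine B and read at 560 nm. Primary human foreskin fibroblasts were dosed for 24 h, with bidirectional fitting versus DMSO.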

[3] = read-out: TIMP metallopeptidase inhibitor 1 (TIMP1), TIMP1 (gene 7076); experiment: BSK_hDFCGF_TIMP1: BioMAP Diversity Plus: hDFCGF Assay for TIMP metallopeptidase inhibitor 1 (TIMP1) Biomarker Activity (AID 2283062); conditions: primary human foreskin fibroblasts; actives raise or lower the signal
Method in brief: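 TIMP-1 measured by ELISA 24 h after chemical dosing of primary human skin fibroblasts, with gain or loss fitted relative to DMSO. Parallel SRB staining (560 nm) monitored overt cytotoxicity.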

[4] = read-out: Monokine induced gamma interferon (MIG), CXCL9 (gene 4283); experiment: BSK_hDFCGF_MIG: BioMAP Diversity Plus: hDFCGF Assay for Monokine induced gamma interferon (MIG) Biomarker Activity (AID 2283063); conditions: primary human foreskin fibroblasts; actives raise or lower the signal
Method in brief: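 Human primary foreskin fibroblasts in the hDFCGF system, exposed to test chemical for 24 h; MIG measured by ELISA. Bidirectional curve fitting against DMSO negative control as activity baseline.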

[5] = read-out: Matrix Metallopeptidase 1 (MMP1), MMP1 (gene 4312); experiment: BSK_hDFCGF_MMP1: BioMAP Diversity Plus: hDFCGF Assay for Matrix Metallopeptidase 1 (MMP1) Biomarker Activity (AID 2283064); conditions: primary human foreskin fibroblasts; actives raise or lower the signal
Method in brief: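 Primary human foreskin fibroblasts exposed to chemicals for 24 h; MMP1 measured by ELISA. Cytotoxicity tracked by SRB staining in parallel cultures; bidirectional fit relative to DMSO.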

[6] = read-out: Vascular cell adhesion molecule 1 (VCAM1), VCAM1 (gene 7412); experiment: BSK_hDFCGF_VCAM1: BioMAP Diversity Plus: hDFCGF Assay for Vascular cell adhesion molecule 1 (VCAM1) Biomarker Activity (AID 2283065); conditions: primary human foreskin fibroblasts; actives raise or lower the signal
Method in brief: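 ELISA readout of VCAM-1 on human dermal fibroblast primary cultures, 24 h after chemical exposure. Gain or loss of signal fitted in both directions against DMSO baseline.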

[7] = read-out: Plasminogen activator inhibitor-1 (PAI1), SERPINE1 (gene 5054); experiment: BSK_hDFCGF_PAI1: BioMAP Diversity Plus: hDFCGF Assay for Plasminogen activator inhibitor-1 (PAI1) Biomarker Activity (AID 2283066); conditions: primary human foreskin fibroblasts; actives raise or lower the signal
Method in brief: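 Primary dermal fibroblasts (human foreskin), hDFCGF system; compound 24 h; PAI-1 by ELISA; bidirectional fit vs DMSO control.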

[8] = read-out: Intercellular Adhesion Molecule 1 (ICAM1), ICAM1 (gene 3383); experiment: BSK_KF3CT_ICAM1: BioMAP Diversity Plus: KF3CT Assay for Intercellular Adhesion Molecule 1 (ICAM1) Biomarker Activity (AID 2283067); conditions: primary human keratinocytes with fibroblasts; actives raise or lower the signal
Method in brief: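 Cell-surface ICAM-1 was measured by ELISA 24 h after dosing primary human skin keratinocytes co-cultured with fibroblasts. Parallel SRB staining tracked overt cytotoxicity. Gain or loss of signal was fitted relative to DMSO.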

[9] = read-out: Interferon-gamma inducible Protein 10 (IP10), CXCL10 (gene 3627); experiment: BSK_KF3CT_IP10: BioMAP Diversity Plus: KF3CT Assay for Interferon-gamma inducible Protein 10 (IP10) Biomarker Activity (AID 2283068); conditions: primary human keratinocytes with fibroblasts; actives raise or lower the signal
Method in brief: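 Human keratinocyte plus foreskin fibroblast primary co-culture exposed to test chemical for 24 h; IP-10 measured by ELISA. Concentration-response fitted bidirectionally against DMSO control as baseline.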

[10] = BSK_KF3CT_SRB: Viability Assessment in the BioMAP Diversity Plus: KF3CT Assay (AID 2283069); conditions: primary human keratinocytes with fibroblasts;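 further: total protein by sulforhodamine B staining as a cytotoxicity measure; read 24 h after compound addition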
Method in brief: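 Human keratinocyte and foreskin fibroblast co-culture exposed to chemical for 24 h. Total protein measured in parallel cultures by 0.1% sulforhodamine B staining after 10% TCA fixation, read at 560 nm; bidirectional fit relative to DMSO.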

[11] = read-out: Interleukin-1 alpha (IL1a), IL1A (gene 3552); experiment: BSK_KF3CT_IL1a: BioMAP Diversity Plus: KF3CT Assay for Interleukin-1 alpha (IL1a) Biomarker Activity (AID 2283070); conditions: primary human keratinocytes with fibroblasts; actives raise or lower the signal
Method in brief: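 Primary human keratinocyte plus foreskin fibroblast co-culture, dosed and measured at 24 h in 96-well plates. IL-1a level quantified by ELISA; bidirectional fit relative to DMSO.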

[12] = read-out: TIMP metallopeptidase inhibitor 2 (TIMP2), TIMP2 (gene 7077); experiment: BSK_KF3CT_TIMP2: BioMAP Diversity Plus: KF3CT Assay for TIMP metallopeptidase inhibitor 2 (TIMP2) Biomarker Activity (AID 2283071); conditions: primary human keratinocytes with fibroblasts; actives raise or lower the signal
Method in brief: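 Cells: human keratinocytes co-cultured with foreskin fibroblasts. Treat with chemical, 24 h. Measure TIMP-2 by ELISA; fit curves bidirectionally vs DMSO baseline.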

[13] = read-out: C-C motif chemokine 2 (Homo sapiens) (UniProt P13500); experiment: BSK_KF3CT_MCP1: BioMAP Diversity Plus: KF3CT Assay for Monocyte Chemoattractant Protein 1 (MCP1/CCL2) Biomarker Activity (AID 2283073); conditions: primary human keratinocytes with fibroblasts; actives raise or lower the signal
Method in brief: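 ELISA read-out of MCP-1, 24 h post-dose, in primary human skin keratinocytes co-cultured with fibroblasts. Parallel SRB staining monitors cytotoxicity; changes fitted both directions relative to DMSO.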

[14] = read-out: urokinase plasminogen activator (uPA), PLAU (gene 5328); experiment: BSK_KF3CT_uPA: BioMAP Diversity Plus: KF3CT Assay for urokinase plasminogen activator (uPA) Biomarker Activity (AID 2283075); conditions: primary human keratinocytes with fibroblasts; actives raise or lower the signal
Method in brief: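 Primary human keratinocyte/foreskin fibroblast co-culture exposed to chemical; uPA measured by ELISA at 24 h. Bidirectional fit versus DMSO, with parallel SRB total-protein staining for cytotoxicity.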

CD40, CD40 (gene 958) = experiment: BSK_LPS_CD40: BioMAP Diversity Plus: LPS Assay for CD40 Biomarker Activity (AID 2283076); conditions: primary human HUVEC with PBMC; actives raise or lower the signal
Method in brief: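 In the LPS system of human endothelial cells with peripheral blood mononuclear cells, CD40 levels were read by ELISA 24 h post-treatment. Signal changes in either direction were fitted against the DMSO baseline, with parallel SRB protein staining.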

[15] = read-out: E-selectin (Homo sapiens) (UniProt P16581); experiment: BSK_LPS_Eselectin: BioMAP Diversity Plus: LPS Assay for Eselectin Biomarker Activity (AID 2283077); conditions: primary human HUVEC with PBMC; actives raise or lower the signal
Method in brief: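 E-selectin ELISA on LPS-stimulated endothelial cell/PBMC co-cultures, read 24 h post-treatment; gains and losses fitted against DMSO. Parallel SRB staining (0.1% SRB after 10% TCA fixation, 560 nm) flags overt cytotoxicity.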

[16] = read-out: Interleukin-8 (IL8), CXCL8 (gene 3576); experiment: BSK_LPS_IL8: BioMAP Diversity Plus: LPS Assay for Interleukin-8 (IL8) Biomarker Activity (AID 2283078); conditions: primary human HUVEC with PBMC; actives raise or lower the signal
Method in brief: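 ELISA read-out of IL-8 after 24 h chemical treatment of LPS-activated endothelial/PBMC human primary co-cultures. Changes either up or down relative to DMSO; overt cytotoxicity checked by sulforhodamine B staining in parallel wells.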

[17] = BSK_LPS_SRB: Viability Assessment in the BioMAP Diversity Plus: LPS Assay (AID 2283079); conditions: primary human HUVEC with PBMC;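 further: total protein by sulforhodamine B absorbance as a cytotoxicity measure; measured one day after compound addition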
Method in brief: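 SRB viability endpoint: cells fixed with 10% TCA, stained with 0.1% SRB, read at 560 nm, 24 h post-dose. HUVEC/PBMC co-culture; signal change in either direction scored relative to DMSO.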

[18] = read-out: Matrix Metallopeptidase 9 (MMP9), MMP9 (gene 4318); experiment: BSK_KF3CT_MMP9: BioMAP Diversity Plus: KF3CT Assay for Matrix Metallopeptidase 9 (MMP9) Biomarker Activity (AID 2283074); conditions: primary human keratinocytes with fibroblasts; actives raise or lower the signal
Method in brief: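 Human keratinocyte and foreskin fibroblast co-culture exposed to chemicals for 24 h; MMP9 biomarker measured by ELISA, bidirectional fitting relative to DMSO; cytotoxicity tracked by SRB total protein staining in parallel cultures.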

[19] = read-out: Interleukin-1 alpha (IL1a), IL1A (gene 3552); experiment: BSK_LPS_IL1a: BioMAP Diversity Plus: LPS Assay for Interleukin-1 alpha (IL1a) Biomarker Activity (AID 2283080); conditions: primary human HUVEC with PBMC; actives raise or lower the signal
Method in brief: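 Readout is IL-1a level by ELISA, 24 h post-dose, fitted as gain or loss relative to DMSO. System: LPS-activated human primary co-culture of vascular endothelium and peripheral blood mononuclear cells, with parallel SRB total-protein cytotoxicity.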

Measured: outcome

Sequence of E-selectin (Homo sapiens) (P16581 whole entry, looked up): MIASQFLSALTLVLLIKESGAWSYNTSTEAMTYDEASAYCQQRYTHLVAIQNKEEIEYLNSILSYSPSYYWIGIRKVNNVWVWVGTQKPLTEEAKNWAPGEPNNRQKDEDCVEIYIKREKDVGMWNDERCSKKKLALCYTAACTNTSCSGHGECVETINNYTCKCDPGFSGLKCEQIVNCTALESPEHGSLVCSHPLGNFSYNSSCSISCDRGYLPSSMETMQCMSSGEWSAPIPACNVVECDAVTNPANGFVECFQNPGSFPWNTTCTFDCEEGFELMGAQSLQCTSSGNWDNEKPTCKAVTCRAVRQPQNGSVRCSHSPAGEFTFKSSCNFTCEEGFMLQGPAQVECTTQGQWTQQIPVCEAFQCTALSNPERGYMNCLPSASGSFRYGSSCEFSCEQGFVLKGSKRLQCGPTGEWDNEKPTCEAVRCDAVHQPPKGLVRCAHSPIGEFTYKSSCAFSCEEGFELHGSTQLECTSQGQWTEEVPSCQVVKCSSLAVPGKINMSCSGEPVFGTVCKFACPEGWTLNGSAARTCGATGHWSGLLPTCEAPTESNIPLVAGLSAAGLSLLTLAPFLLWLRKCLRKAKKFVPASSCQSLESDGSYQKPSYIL

O=S(=O)(O)C(F)(F)C(F)(F)C(F)(F)C(F)(F)C(F)(F)C(F)(F)C(F)(F)F
inactive: [1] | [2] | [3] | [4] | [5] | [6] | [7] | [8] | [9] | [10] | [11] | [12] | [13] | [14] | CD40, CD40 (gene 958) | [15] | [16] | [17]

C=C(C)C(=O)OCCC(F)(F)C(F)(F)C(F)(F)C(F)(F)C(F)(C(F)(F)F)C(F)(F)F
inactive: [1] | [2] | [3] | [4] | [5] | [6] | [7] | [8] | [9] | [10] | [11] | [12] | [13] | [14] | CD40, CD40 (gene 958) | [15] | [16] | [17]

FC(F)(F)C(F)(F)C(F)(F)C(F)(F)C(F)(F)C(F)(F)C(F)(F)C(F)(F)F
inactive: [1] | [2] | [3] | [4] | [5] | [6] | [7] | [8] | [9] | [10] | [11] | [12] | [13] | [18] | [14] | CD40, CD40 (gene 958) | [15] | [16] | [17] | [19]

CCCCCCC(C)OC(=O)CCCCC(=O)OC(C)CCCCCC (stereo not given)
inactive: [1] | [2] | [3] | [4] | [5] | [6] | [7] | [8] | [9] | [10] | [11] | [12] | [13] | [14] | CD40, CD40 (gene 958) | [15] | [16] | [17] | [19]
